Data as given in the supplement of paper PMC13380429.

Tested on: Vero E6 infected with SARS-CoV-2
Test: SARS-CoV-2 infection rate relative to infected DMSO; higher = more infection, active = 60 or less
Conditions: 24 h

Row | SMILES | SARS-CoV-2 infection rate
1 | CNC(=O)[C@@H](c1ccccc1)N1CCc2cc(OC)c(OC)cc2[C@@H]1CCc1ccc(C(F)(F)F)cc1 [almorexant] (10 µM) | 105% (inactive)
2 | O=C(O)[C@@H]1C[C@@H](O)CN1 [L-hydroxyproline] (10 µM) | 101% (inactive)
3 | CCCc1ncc(C[n+]2ccccc2C)c(N)n1 [amprolium] (10 µM) | 104% (inactive)
4 | CC(C)n1nnc2cc(C(=O)O)ccc21 (10 µM) | 102% (inactive)
5 | CCc1nc2ccc(Cl)cn2c1C(=O)NCc1ccc(N2CCC(c3ccc(OC(F)(F)F)cc3)CC2)cc1 (10 µM) | 96% (inactive)
6 | CCN(CC)CCOC(=O)c1cc(Cl)c(N)cc1OC (10 µM) | 104% (inactive)
7 | c1ccc2c(CC3=NCCN3)cccc2c1 [naphazoline] (10 µM) | 99% (inactive)
8 | Cc1ccc(S(=O)(=O)OCC(=O)Nc2ccc(C(=O)O)c(O)c2)cc1 [STAT3-inhibitor-VI] (10 µM) | 110% (inactive)
9 | O=C1c2ccccc2C(Cc2ccnc(F)c2)(Cc2ccnc(F)c2)c2ccccc21 (10 µM) | 113% (inactive)
10 | C[C@]12CCC(=O)C=C1CC[C@@H]1[C@@H]2[C@@H](O)C[C@@]2(C)[C@H]1CC[C@]2(O)C(=O)COC(=O)CCC(=O)O [hydrocortisone-hemisuccinate] (10 µM) | 116% (inactive)
11 | CC1=C(CC(=O)O)c2cc(F)ccc2/C1=C\c1ccc(S(C)(=O)=O)cc1 [exisulind] (10 µM) | 109% (inactive)
12 | CCc1cc2c(cc1N1CCC(N3CCOCC3)CC1)C(C)(C)c1[nH]c3cc(C#N)ccc3c1C2=O [alectinib] (10 µM) | 106% (inactive)
